“And” between values parts separate entries of the source, which are not always exact repeats. Identical values can stand only once. Out of some 480,000 compounds screened, about 740 (0.15%) were called active. Cut-off read from the data, not from the text of the source: active = activity change below about -30%; inconclusive = mostly about -25% to -30%; inactive = weaker than that. The full list was thinned out, with actives kept by preference. Some structures have more than one record in an assay (separate samples or runs), and their calls can disagree.
What follows are compounds tested against L-lactate dehydrogenase A chain (Homo sapiens) (UniProt P00338) (assay: qHTS assay for inhibitors of human lactate dehydrogenase). Conditions: purified LDHA, NADH/diaphorase-resazurin fluorescence; stronger effect = lower value.
How it was run: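 Remaining NADH was detected by diaphorase (0.133 mg/mL) converting 37 µM resazurin to fluorescent resorufin, read at 0 and 20 minutes. The preceding 5-minute room-temperature reaction used 2 nM LDHA, 0.2 mM sodium pyruvate and 0.06 mM NADH at pH 7.4.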
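Note: values are at about 110 or 230 µM; plate controls were DMSO wells for no effect and wells without enzyme for full effect.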

Question: Which activity change does the source give for `CCc1nc(C#N)c(NCC(c2cccs2)N2CCOCC2)o1` (centres undefined) here?
Answer: 4.58% (inactive)

Question: For `CC(=O)c1ccc(S(=O)(=O)NCc2nnnn2-c2ccccc2)cc1`, which activity change is on record?
Answer: -5.01% (inactive)

Question: How did the activity change turn out when `CCOC(=O)c1cc(S(=O)(=O)Nc2cccc(C)c2C)[nH]n1` was run?
Answer: -1.21% (inactive)

Question: How did the activity change turn out when `COc1cccc(-c2c(NC(=O)c3ccc(Cl)cc3)oc3ccccc3c2=O)c1` was run?
Answer: -5.8% (inactive)

Question: `O=C(O)COCCOCC(=O)O` was tested. Which activity change did it give?
Answer: -30% (active)

Question: `CCOC(=O)/C=C/c1cc(C(=O)OCC)c(/C=C/C(=O)OCC)cc1C(=O)OCC` was tested. Which activity change did it give?
Answer: -12.2% (inactive)

Question: `CC(=O)Nc1cccc(NC(=O)c2nc(-c3ccccc3)oc2C)c1` was tested. Which activity change did it give?
Answer: -3.27% (inactive)

Question: How did the activity change turn out when `Cc1ccc(CN2C(=O)SC(Nc3ccccc3)C2=O)cc1` (centres undefined) was run?
Answer: -3.19% (inactive)

Question: Which activity change does the source give for `Cc1cc(C)cc(Nc2nc3ccccc3nc2NS(=O)(=O)c2ccccc2)c1` here?
Answer: -9.61% (inactive)

Question: With `CC(NC(=O)c1nccnc1N)c1ccco1` (centres undefined) as the compound, how does the activity change read?
Answer: -5.25% (inactive)

Question: Which activity change does the source give for `CC(C)CC(NC(=O)C(c1ccccc1)c1ccccc1)c1ccccc1` (centres undefined) here?
Answer: -5.71% (inactive)

Question: Which activity change does the source give for `Cc1cc(/C=C(/C#N)c2nc3ccccc3n2C)cc(C)c1O` here?
Answer: -32.2% (active)

Question: With `COc1ccc(NC(=O)CN(C)C(=O)c2nc(-c3ccccc3)oc2C)cc1` as the compound, how does the activity change read?
Answer: 7.53% (inactive)

Question: Which activity change does the source give for `CC(C)CC(NC(=O)COc1ccc(Oc2ccccc2)cc1)C(=O)O` (centres undefined) here?
Answer: -0.172% (inactive)

Question: With `CSc1ccc(Cl)c(C(=O)OCC(=O)N2CCNC2=O)c1` as the compound, how does the activity change read?
Answer: -5.09% (inactive)

Question: With `COc1ccc(CNS(=O)(=O)c2ccc(-c3ccc(=O)[nH]n3)s2)cc1` as the compound, how does the activity change read?
Answer: -1.99% (inactive)

Question: `O=C(CCn1ccccc1=O)Nc1ccc(Cl)cc1Cl` was tested. Which activity change did it give?
Answer: 11.9% (inactive)

Question: How did the activity change turn out when `c1ccc(Oc2ccc(CNc3ncccn3)cn2)cc1` was run?
Answer: -10.1% (inactive)

Question: How did the activity change turn out when `CC(=O)[C@@H]1SC(N)=C(C#N)[C@H]1c1cccs1` was run?
Answer: 12.5% (inactive)

Question: How did the activity change turn out when `CCCNc1c(NS(=O)(=O)c2ccc(F)c(F)c2)c(=O)oc2ccccc12` was run?
Answer: 0.151% (inactive)

Question: With `COc1ccccc1OCCCCCCN1CCN(C)CC1` as the compound, how does the activity change read?
Answer: -2.1% (inactive)

Question: With `Cc1c(C(N)=O)[n+](=O)c2ccccc2n1[O-]` as the compound, how does the activity change read?
Answer: -7.73% (inactive)

Question: With `CCc1n[nH]c(=S)n1/N=C/c1c[nH]c2ccc(Br)cc12` as the compound, how does the activity change read?
Answer: -11% (inactive)

Question: Which activity change does the source give for `CC(N)c1cccc([N+](=O)[O-])c1` (centres undefined) here?
Answer: 8.12% (inactive)

Question: With `CN(Cc1ccc(Cl)cc1)C(=O)Cn1nnn(-c2cccs2)c1=O` as the compound, how does the activity change read?
Answer: -0.86% (inactive)

Question: For `Cc1cc(Nc2cccc(Cl)c2)n2nc(Cc3ccccc3)nc2n1`, which activity change is on record?
Answer: -15% (inactive)

Question: `CCn1c(SCc2ccc(F)cc2Cl)nnc1-c1ccccn1` was tested. Which activity change did it give?
Answer: -9.31% (inactive)

Question: Which activity change does the source give for `Cc1ccc(-c2nc(=N)sn2Cc2ccccc2)cc1` here?
Answer: -80.9% (active)

Question: For `Cc1cccc(N2CCN(Cc3ncc(-c4ccc(Cl)cc4)o3)CC2)c1`, which activity change is on record?
Answer: 6.83% (inactive)

Question: How did the activity change turn out when `Cc1c(C(=O)C(=O)NC(C)c2ccccc2)c2ccccc2n1C` (centres undefined) was run?
Answer: -3.86% (inactive)

Question: How did the activity change turn out when `Cc1cc(C)n2ncc(-c3noc(C(=O)NC4CCCC4)n3)c2n1` was run?
Answer: -0.0013% (inactive)

Question: How did the activity change turn out when `O=C(O)C1CCN(c2ccc3nnc(C(F)(F)F)n3n2)CC1` was run?
Answer: -1.19% (inactive)

Question: `CN(Cc1ccc(OC(F)F)cc1)C(=O)c1nn(Cc2ccccc2)c(=O)c2ccccc12` was tested. Which activity change did it give?
Answer: 13.3% (inactive)

Question: With `Cc1cc(CNC(=O)NCc2coc(-c3cccs3)n2)ccc1F` as the compound, how does the activity change read?
Answer: -5.62% (inactive)

Question: Which activity change does the source give for `CC(C)(C)n1nc(N)c2cc([N+](=O)[O-])ccc21` here?
Answer: -0.323% (inactive)

Question: `O=C(/C=C/c1cccc(Br)c1)c1ccc(O)c(CCCl)c1` was tested. Which activity change did it give?
Answer: 0.183% (inactive)

Question: Which activity change does the source give for `Fc1ccc(OCc2nn3c(CSc4ccccc4)nnc3s2)cc1` here?
Answer: -2.81% (inactive)

Question: With `O=C1CCCC2=C1C(c1cccnc1)CC(=O)N2c1ccccc1C(F)(F)F` (centres undefined) as the compound, how does the activity change read?
Answer: 0.301% (inactive)

Question: `CC1CCC(C(C)C)C(NC(=O)c2ccccc2)C1` (centres undefined) was tested. Which activity change did it give?
Answer: 0.148% (inactive)

Question: For `CC(C)(C)c1ccc(/C=N/NC(=O)c2ccccc2)cc1`, which activity change is on record?
Answer: 12.2% (inactive)

Question: How did the activity change turn out when `Oc1c(Cl)cc(Cl)c(Cl)c1Cc1c(O)c(Cl)cc(Cl)c1Cl` was run?
Answer: -106% (active)

Question: For `CN1CCN(CCC2(Cc3ccccc3)CCOC(C)(C)C2)CC1` (centres undefined), which activity change is on record?
Answer: -4.19% (inactive)

Question: For `CCOc1ccccc1NC(=O)Cn1c2ncccc2c(=O)n1-c1ccc(C)c(C)c1`, which activity change is on record?
Answer: -10% (inactive)

Question: How did the activity change turn out when `C/C(=N\NC(=O)c1ccc(C(C)(C)C)cc1)C(C)C` was run?
Answer: 11.2% (inactive)

Question: For `COc1ccc(-c2nc(=N)sn2-c2ccccc2)cc1`, which activity change is on record?
Answer: -63.7% (active)

Question: How did the activity change turn out when `CCNC(=O)CN1CCN(C(C(=O)O)c2c[nH]c3ccc(OCc4ccccc4)cc23)CC1` (centres undefined) was run?
Answer: -6.48% (inactive)

Question: With `Cn1ccnc1Sc1nc2c(c(=O)n(C)c(=O)n2C)n1Cc1ccc(F)cc1` as the compound, how does the activity change read?
Answer: 1.87% (inactive)

Question: With `NC(=O)c1ccc(NC(=O)CCc2ncc(-c3c(F)cccc3F)o2)cc1` as the compound, how does the activity change read?
Answer: -1.68% (inactive)

Question: With `Cc1ccc(NC(=O)C2=Cc3sc4c(c3CS2)CCCC4)c(C)c1` as the compound, how does the activity change read?
Answer: 4.96% (inactive)

Question: For `CSc1nnc([C@H](CC(C)C)NC(=O)OC(C)(C)C)o1`, which activity change is on record?
Answer: -6.07% (inactive)

Question: How did the activity change turn out when `CCCn1c(SC(C)C(=O)c2ccc(Cl)cc2)n[nH]c1=O` (centres undefined) was run?
Answer: 1.73% (inactive)

Question: For `COc1ccc(-c2c(C)c3cc(OS(=O)(=O)c4ccc(F)cc4)ccc3oc2=O)cc1OC`, which activity change is on record?
Answer: 1.58% (inactive)

Question: `COc1ccc(Br)cc1/C=C1\Cc2ccccc2C1=O` was tested. Which activity change did it give?
Answer: 0.293% (inactive)

Question: With `O=C(NCc1nc(-c2ccc(Cl)cc2)no1)c1cc2ccccc2o1` as the compound, how does the activity change read?
Answer: 0.842% (inactive)

Question: `O=C(O)c1cc(NC(=O)c2ccc(Cl)s2)cc(C(=O)O)c1` was tested. Which activity change did it give?
Answer: -9.52% (inactive)

Question: How did the activity change turn out when `CCCNC(=O)C(C)NC(=O)COc1ccccc1NC(C)=O` (centres undefined) was run?
Answer: -1.76% (inactive)

Question: With `Cc1[nH]n(-c2nc(-c3ccccc3)cs2)c(=O)c1CC(=O)Nc1cccc(Cl)c1` as the compound, how does the activity change read?
Answer: -4.25% (inactive)

Question: For `Cc1nc2nc(CN)nn2c(C)c1CCC(=O)NC1CCCCC1`, which activity change is on record?
Answer: 10.1% (inactive)

Question: How did the activity change turn out when `Cc1nn(CC(=O)Nc2ccc3c(c2)nc2n3CCN(C)C2)c(=O)c2ccccc12` was run?
Answer: 2.93% (inactive)

Question: How did the activity change turn out when `COc1cc(CN2C(=O)C(=O)c3cccc(C)c32)ccc1OCCC(C)C` was run?
Answer: 5.04% (inactive)

Question: With `CCCCCn1c(SCc2ccc(C)cc2)nc2c1c(=O)[nH]c(=O)n2C` as the compound, how does the activity change read?
Answer: -21.4% (inactive)

Question: How did the activity change turn out when `COc1ccc(-c2cc(C(=O)O)c3cc(C)ccc3n2)cc1OC` was run?
Answer: 6.4% (inactive)

Question: How did the activity change turn out when `Oc1ccc2ccccc2c1C=NCCc1ccccc1` was run?
Answer: 43.7% (inactive)

Question: For `O=C(N/N=C/c1ccccc1Cl)c1ccc(Cl)s1`, which activity change is on record?
Answer: 5.95% (inactive)

Question: For `Cc1cccc(/C=C/C(=O)c2cccs2)c1`, which activity change is on record?
Answer: 7.28% (inactive)

Question: With `c1ccc(COc2ccc(CNc3ccccc3)cc2)cc1` as the compound, how does the activity change read?
Answer: -2.65% (inactive)

Question: `CCCCn1c(=O)[nH]c(=O)c2c1nc(COC(=O)C1(C#N)CCCC1)n2C` was tested. Which activity change did it give?
Answer: -5.02% (inactive)

Question: `CC(=O)NC(Cc1c[nH]c2ccccc12)C(=O)N1CCC1` (centres undefined) was tested. Which activity change did it give?
Answer: -6.31% (inactive)

Question: For `Cc1nc(-c2ccc(F)cc2)c(CC(=O)N2CCN(S(=O)(=O)c3ccc(F)cc3)CC2)s1`, which activity change is on record?
Answer: 7.31% (inactive) and -4.86% (inactive)

Question: How did the activity change turn out when `O=S(=O)(Cc1nnnn1-c1ccccc1)c1ccccc1` was run?
Answer: 0.923% (inactive) and -41.4% (active)

Question: `CCCn1nc(C(=O)Nc2ccc(OC)c(NC(C)=O)c2)c2ccccc2c1=O` was tested. Which activity change did it give?
Answer: -2.1% (inactive)

Question: `COc1ccc(-c2nn3c(-c4ccc(OC)cc4)nnc3c3ccccc23)cc1` was tested. Which activity change did it give?
Answer: -7.99% (inactive)

Question: With `Cc1cc2nc(/C(C#N)=C/c3ccccc3)[nH]c2cc1C` as the compound, how does the activity change read?
Answer: 9.89% (inactive)

Question: With `Cc1c(CC(=O)NCCCN2CCOCC2)c(=O)oc2cc(O)ccc12` as the compound, how does the activity change read?
Answer: 1.59% (inactive)

Question: Which activity change does the source give for `O=C(COc1ccccc1F)Nc1ccc(C(=O)OCc2cc(=O)n3nc(C4CC4)sc3n2)cc1` here?
Answer: 0.0167% (inactive)

Question: With `CC1=C/C(=N\NC(N)=S)C(C)C1` (centres undefined) as the compound, how does the activity change read?
Answer: 1.95% (inactive)

Question: How did the activity change turn out when `CCCCOc1ccc(C(=O)NO)cc1` was run?
Answer: 12.4% (inactive)

Question: `Cc1n[nH]c(=O)nc1N/N=C/c1cccs1` was tested. Which activity change did it give?
Answer: 10.4% (inactive)

Question: With `CCOC(=O)C(NC(=O)c1ccccc1)C(F)(F)F` (centres undefined) as the compound, how does the activity change read?
Answer: -5.84% (inactive)
